# Most compounds without a hit are left out; they make up all but 8.3% or so of the library.
# HCV inh – inhibitors of hepatitis C virus infection; 340,000 compounds, 3.4% hits; Potency, µM (series often up to 41.8 µM), for the others: at the highest dose activity change, negative = inhibition, most hits filed as inhibitors; Huh7.5.1 HCVcc-Cre infection, luciferase reporter, 44 h; also: potency is read from the fitted curve at half-maximal effect
#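 Reporter virus HCVcc-Cre (~0.5 moi) infects cells exposed to compound; seeding density 1,000 cells/well with 4 h settling beforehand. Luminescence, 15 sec read, taken 44 h post-infection following a 15 min RT substrate incubation.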
# Marburg entry inh – inhibitors of Marburg virus binding or cell entry; Marburg virus pseudotyped entry inhibition, cell reporter; Potency, µM (highest dose often 37.8 µM), for the others: top-dose activity change, negative = inhibition, hits mostly inhibitors; 300,000 compounds, 1.8% hits; AID 540276; calls by dose curve; tested in HEK293 cells; also: potency is read from the fitted curve at half-maximal effect
# HCMV antiviral – blocks human cytomegalovirus replication. HFF cells, HCMV-luciferase reporter, 72 h; active compounds read low. activity change, negative = inhibition, % at 57.5 µM. 410,000 compounds, 4.5% hits. AID 1259415; in the data active = activity change below about -60%; inconclusive = no clear call, values can overlap the other calls; inactive = above about -39%
#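 Compounds were evaluated in HFFs infected with an HCMV luciferase reporter virus (MOI 1 PFU/cell). Luciferase in lysates collected 72 h post infection served as the replication measure.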
# FMDV inh – antivirals against foot and mouth disease virus. FMDV antiviral cell-based qHTS. Potency, µM (doses to about 57.9 µM), for the others: at the top dose activity change, negative = inhibition, hits mostly inhibitors. 410,000 compounds, 1.2% hits; calls by dose curve; tested in HEK293T cells; also: read-out not given here; potency is read from the fitted curve at half-maximal effect; nearly all actives have a fitted effect of over 45% in size
# Lassa entry inh – blocks Lassa virus binding to or entry into cells | Potency, µM (top dose mostly 37.9 µM), inactives show top-dose activity change, negative = inhibition, usual class: inhibitors | 300,000 compounds, 1.2% hits | Lassa virus pseudotype entry inhibition, cell reporter; calls by dose curve; tested in HEK293 cells; also: potency is read from the fitted curve at half-maximal effect; nearly all actives have a fitted effect of over 50% in size
# FBPA Giardia inh – inhibitors of Giardia lamblia fructose-1,6-bisphosphate aldolase; purified Giardia FBPA; Potency, µM (series often up to 59.6 µM), without a hit: top-dose activity, negative = inhibition, hits mostly inhibitors; 290,000 compounds, 0.71% hits; also: potency is read from the fitted curve at half-maximal effect; nearly all actives have a fitted effect of over 55% in size
# Target sequence (A8B2U2 whole entry, looked up): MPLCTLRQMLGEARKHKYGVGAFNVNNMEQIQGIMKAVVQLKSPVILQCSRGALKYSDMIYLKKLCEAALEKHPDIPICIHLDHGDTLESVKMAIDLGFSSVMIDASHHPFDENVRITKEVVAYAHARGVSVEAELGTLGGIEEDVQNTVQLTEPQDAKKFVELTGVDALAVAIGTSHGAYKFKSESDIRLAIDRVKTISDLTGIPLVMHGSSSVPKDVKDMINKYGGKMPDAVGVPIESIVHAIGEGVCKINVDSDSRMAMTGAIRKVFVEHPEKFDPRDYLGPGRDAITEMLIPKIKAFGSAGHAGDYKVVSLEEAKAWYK
#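 Giardia FBPA (40 nM reagent) was preincubated 10 min at RT with compound (up to 57.5 uM final), then substrate plus GAPDH/TPI/NAD/arsenate coupling system with diaphorase/resazurin was added; resorufin fluorescence (525/598 nm) was read after 20 min.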
# Active calls of the source: *; u = inconclusive; x = no result shown; [ ] = remark or other dose. Unless noted, calls follow the shape of the dose curve; as a rule, active = well fitted curve in the direction sought with a large enough effect; inconclusive = small, poorly fitted or top-dose-only effect, or another doubt; inactive = no such curve, though single readings can be large; an effect the other way counts as inactive or inconclusive. % is scaled to controls: 0 for no effect and ±100 for the full control effect.
SMILES,HCV inh,Marburg entry inh,HCMV antiviral,FMDV inh,Lassa entry inh,FBPA Giardia inh
CN(C)S(=O)(=O)c1cccc(NC(=O)CCSc2ccc(Cl)cc2)c1,10µM*,u,u,0%,10µM*,1%
Cc1ccc(O)c(NC(=O)CCS(=O)(=O)c2nc(-c3cccs3)cc(C(F)(F)F)n2)c1,x,-23%[46.1 µM],-100*,u,u,x
O=C(NNC(=O)C1CCN(Cc2ccccc2)CC1)c1cccc(Cl)c1,10µM*,u,-12,-24%,0%,3%
CCC/C=N/NC(=O)c1ccccc1O,-2%,u,-29,21%,0%[46.1 µM],-6%
COc1ccc(NC(=O)Cn2c3ncccc3c(=O)n2-c2ccc(C)c(C)c2)c(OC)c1,x,x,-2,-9%,-15%[46.1 µM],x
COc1ccc(CNCCC(c2ccccc2)c2ccc3c(c2)OCO3)cc1 (centres undefined),10µM*,u,-18,-21%,u,-1%
Cc1ccc(-c2nnc(SCC(=O)N/N=C/c3c(C)nn(-c4ccccc4)c3C)n2-c2ccc(C)cc2)cc1,-3%,u,-39,u,7.1µM*,9%
CCOc1ccc(NC2=C(Cl)C(=O)N(C3CCCCC3)C2=O)cc1,-2%,u,-26,-1%,3%,0%
COc1ccc(C2C(O)C(c3c[nH]c4ccccc34)=NN2C(=O)CCl)cc1 (centres undefined),0.56µM*,3.2µM*,-104*,18µM*,u,-11%
N[C@](CC1c2ccccc2Oc2ccccc21)(C(=O)O)[C@@H]1C[C@@H]1C(=O)O,x,x,x,6%,x,-7%
CC(=O)Nc1ccc(N(CC(O)Cn2c3ccccc3c3ccccc32)S(=O)(=O)c2ccc(C)cc2)cc1 (centres undefined),u,u,-35,u,11µM*,-2%
CCC(=O)Oc1ccc(C(=O)Nc2ccc3c(c2)OCO3)cc1,14%,u,-103*,-1%,u,-2%
C=CCn1c(SCC(=O)N2CCc3ccccc3C2)nc2sc(C)cc2c1=O,-22%,u,-8,22µM*,u,5%
Cc1ccc(NC(=O)CSc2nc3ccc(NC(=O)c4ccco4)cc3s2)cc1,x,2%[46.1 µM],-62*,-21%,3%[46.1 µM],x
COc1ccc(NC(=O)N2CCCC3(CCN(C(=O)c4csnn4)CC3)C2)cc1,x,x,x,-5%,x,-5%
O=C(NCCNCCO)C1(C(F)(F)F)CC(CCc2ccccc2)CCCO1 (centres undefined),x,x,x,x,x,10%
CCc1nnc(NC(=O)CSc2nccn2Cc2ccc(F)cc2)s1,x,x,4,-16%,15%[46.1 µM],x
O=C(Nc1ccccc1O)c1cc(S(=O)(=O)N2CCCC2)ccc1Cl,x,x,-23,u,-29%[46.1 µM],x
CN1CCN(C(=O)c2ccc3c(c2)NC(=O)/C(=C/c2ccccc2)S3)CC1,11µM*,x,-69*,-10%,x,13%
COc1cc(CNc2cccc3[nH]c(C(F)(F)F)nc23)cc(OC)c1,11µM*,x,u,u,x,-27%
CC(C)c1ccc(C2C3=C(COC3=O)Nc3cc4c(cc32)OCO4)cc1 (centres undefined),-46%,u,-88*,5%,u,-1%
COc1ccc(-c2c(C3C4C=CCC(C)C4C(=O)N3Cc3ccccc3)ccc3ccccc23)cc1 (centres undefined),x,x,x,x,x,1%
COc1cccc(-c2cnc(NCc3ccccc3Cl)n2C)c1,x,u,-25,33%,-28%[46.1 µM],x
C=CCC(C)(O)CCc1ccccc1 (centres undefined),x,x,x,x,x,4%
N#CCCN(Cc1cccnc1)C(=S)NC(=O)c1ccccc1,6%,u,u,3%,5%,x
SMILES,HCV inh,Marburg entry inh,HCMV antiviral,FMDV inh,Lassa entry inh,FBPA Giardia inh
CCc1ccc(-c2cc(C)no2)cc1S(=O)(=O)N1CCOc2ccccc21,11µM*,u,-74*,u,u,x
CC1(Oc2ccccc2)CCN(Cc2ccc(-c3ccccn3)cc2)C1 (centres undefined),x,x,-37,-15%,x,x
Cc1cn2c(-c3ccc(Cl)cc3)nnc2s1,10µM*,x,-6,-11%,x,-13%
Cc1ccc(C(=O)NCCc2nnc3n2CCN(Cc2ccc4ccccc4c2)CC3)c(C)c1,x,x,x,-12%,x,x
Cc1ccc(-c2nnc(Nc3ccc4c(c3)OCO4)c3ccccc23)cc1S(=O)(=O)NC(C)C,u,u,-92*,40%,u,-9%
Oc1c(Cl)cc(Cl)cc1/C=N/Nc1ncc(Br)cn1,2.2µM*,u,-94*,-15%,u,4%
Cc1nn(C)cc1/C=N/NC(=S)Nc1ccccc1,u,7.3µM*,21,2%,-12%,u
O=C(Nc1ccc(Br)cc1)c1cc(-c2ccc3c(c2)OCO3)on1,10%,13%[46.1 µM],-60*,20%,6%,8%
COc1ccc(CCNC(=O)COc2ccc(S(=O)(=O)NC3CCCCC3)cc2Cl)cc1OC,u,u,-62*,-24%,-5%,2%
COC(=O)[C@@]1(C)[C@H]2C(=O)N(C)C(=O)[C@H]2[C@H]2CN=C(SCc3ccc(Cl)cc3)N21,4.5µM*,x,28,-13%,x,x
COc1ccc(NC(=O)N2c3ccc(OC)cc3[C@@H](NCc3ccc(C)o3)[C@H](C)[C@H]2c2ccccc2)cc1,x,x,6,x,x,x
COc1ccc(N2CCN(C(=O)C3CCCN(S(=O)(=O)c4ccc(C)cc4)C3)CC2)cc1 (centres undefined),2.5µM*,-27%[46.1 µM],u,u,x,x
COC(=O)[C@]1(Cc2ccccc2)N[C@H](c2ccc(-c3cccc(Cl)c3)c(OC)c2)[C@@H]2C(=O)N(C)C(=O)[C@@H]21,2.2µM*,x,11,-27%,x,x
CCCOC(=O)CSC1=C(C#N)[C@H](c2ccccc2OC)[C@H](C#N)C(=O)N1,x,6%,x,x,x,x
COc1nc2ccccc2cc1-c1noc(-c2cccnc2)n1,x,x,x,x,x,2%
O=C1c2cccc3c([N+](=O)[O-])ccc(c23)C(=O)N1c1nccs1,u,u,-95*,35µM*,u,-15%
CCc1ccc(OCC(=O)NC(NC(=S)Nc2ccccc2)C(Cl)(Cl)Cl)cc1 (centres undefined),u,u,-27,0%,u,4%
C=CCn1c(SCC(=O)c2[nH]c(C)c(C(=O)OCC)c2C)nc2scc(-c3ccc(OC)c(OC)c3)c2c1=O,u,u,-100*,u,-25%,2%
CC1CCN(C(=O)CSc2nc(-c3ccc(F)cc3)cc(C(F)(F)F)n2)CC1,x,16%[46.1 µM],-6,-18%,13%[46.1 µM],x
CCc1nn2cc(C(=O)c3cc(C)ccc3O)cnc2c1-c1ccc(F)cc1,u,u,-18,u,9%,4%
CCOc1c(Br)cc(C2CC(=O)Nc3cc4c(cc32)OCO4)cc1OC (centres undefined),x,u,11,-3%,u,x
CCOc1ccccc1OCCCCOc1ccccc1F,-17%,-14%,22,-30%,-5%,-1%
CC(OCc1ccccc1)C(NC(=O)OC(C)(C)C)C(=O)NC1COC2CC(n3cc(F)c(=O)[nH]c3=O)OC12 (centres undefined),x,x,x,x,x,0%
COc1cc(/C=C/c2ccc3cccc([N+](=O)[O-])c3n2)ccc1OCC#N,4.5µM*,u,-93*,-23%,u,-3%
